Compounds without any hit were thinned out: in the full panel of roughly 83,000, 20% have a hit.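 Assay: single dose, 48 h. Readout: percent growth (0 = no net growth; negative = cell death). Active: <10.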 Unmarked numbers belong to inactive results. Calls of active or inactive are those of the source.

The source of these data is PubChem BioAssay (NCI).

Test systems include HCT-15 colon; HT29 colon; SNB-19 CNS; U251 CNS; PC-3 prostate; UACC-62 melanoma; LOX IMVI melanoma; SK-MEL-28 melanoma; SK-MEL-2 melanoma; EKVX NSCLC; SN12C renal; UO-31 renal; TK-10 renal; ACHN renal; CAKI-1 renal; A498 renal; CCRF-CEM leukemia; MOLT-4 leukemia; SK-MEL-5 melanoma.
Holding throughout (assay): NCI-60 one-dose screen, 48 h (100 = growth as untreated, 0 = no growth, -100 = all killed)
Holding throughout (details): 10 µM unless noted

For the compound `OC(c1cc2cc(Br)ccc2c2cc(Br)ccc12)C1CCCCN1` (configuration not stated), the growth with HCT-15 colon was -71.6% (active); in the experiment with HT29 colon, -82.5% (active); with SNB-19 CNS, -70.9% (active); with U251 CNS, -94.5% (active); in the experiment with PC-3 prostate it was -88.5% (active); in the experiment on UACC-62 melanoma it was -79.4% (active). Besides, the growth is -62% (active) with LOX IMVI melanoma; -93.2% (active) in the experiment with SK-MEL-28 melanoma; -73.5% (active) in the experiment with SK-MEL-2 melanoma; -70.7% (active) with EKVX NSCLC; -73.8% (active) with SN12C renal; -80.6% (active) in the experiment with UO-31 renal. The growth in the experiment on TK-10 renal is -90.5% (active); in the experiment on ACHN renal, -73.4% (active); with CAKI-1 renal it was -81% (active); in the experiment on A498 renal it was 24%; in the experiment with CCRF-CEM leukemia it was -57.4% (active); with MOLT-4 leukemia, -71.9% (active).
For the compound `CN(C)c1oc(C2OC2c2ccccc2)nc1C#N` (configuration not stated), the growth with HCT-15 colon is 106%; in the experiment on HT29 colon it was 92.9%; in the experiment with SNB-19 CNS, 83.2%; in the experiment with U251 CNS, 94%; with PC-3 prostate, 101%; with UACC-62 melanoma, 76.1%. Further, the growth in the experiment on LOX IMVI melanoma is 99.3%; in the experiment with SK-MEL-28 melanoma, 87.8%; with SK-MEL-2 melanoma, 99.4%; with EKVX NSCLC, 102%; with SN12C renal, 95.1%; in the experiment with UO-31 renal, 77.8%. In addition, the growth is 129% in the experiment with TK-10 renal; 94.7% with ACHN renal; 93.7% in the experiment on CAKI-1 renal; 123% in the experiment with A498 renal; 86.1% in the experiment with CCRF-CEM leukemia; 97.7% in the experiment with MOLT-4 leukemia.
On to `Clc1cc(Cl)cc(-c2ccc(-c3ccc(/C=N/NC4=NCCN4)cc3)s2)c1`, for which the growth was -62.4% (active) in the experiment on HCT-15 colon; 0.288% (active) in the experiment on HT29 colon; 53.2% in the experiment on SNB-19 CNS; -79% (active) in the experiment with U251 CNS; 35.1% in the experiment with PC-3 prostate; 88.1% with SK-MEL-5 melanoma. Moreover, the growth in the experiment with UACC-62 melanoma is 68.1%; with SK-MEL-28 melanoma, 97.3%; with SK-MEL-2 melanoma, 101%; with EKVX NSCLC, 92.6%; with SN12C renal it was 25.9%; in the experiment on UO-31 renal, 53.6%. The growth in the experiment on TK-10 renal was 47%; in the experiment with ACHN renal it was 59%; in the experiment on CAKI-1 renal it was 58.4%; in the experiment with A498 renal, 88%; with MOLT-4 leukemia, 14.7%.
With `N[C@H]1CN(C(=O)c2cc3cc(Br)c(F)c(F)c3[nH]2)C[C@@H]1O`, the growth was 102% in the experiment on HCT-15 colon; 103% in the experiment on HT29 colon; 96.6% with SNB-19 CNS; 95.9% in the experiment with U251 CNS; 93.6% with PC-3 prostate; 93.6% in the experiment with UACC-62 melanoma. Further, the growth in the experiment with LOX IMVI melanoma is 89.6%; in the experiment with SK-MEL-28 melanoma, 106%; in the experiment on SK-MEL-2 melanoma, 102%; with EKVX NSCLC it was 92.8%; in the experiment with SN12C renal, 95.7%; in the experiment on UO-31 renal it was 67.2%. Further, the growth in the experiment with TK-10 renal is 107%; with ACHN renal, 102%; in the experiment on CCRF-CEM leukemia it was 97.2%; in the experiment on MOLT-4 leukemia, 98.1%.
As for `C=CCn1c2ccccc2c2c3c(c4c5ccccc5n(CC=C)c4c21)C(=O)N(O)C3=O`, the growth with HCT-15 colon was 35.5%; in the experiment with HT29 colon it was 19.2%; with SNB-19 CNS it was 36.1%; with U251 CNS, 11.5%; with PC-3 prostate, 21.8%; in the experiment with SK-MEL-5 melanoma, -48.5% (active). Moreover, the growth in the experiment on LOX IMVI melanoma was -81.2% (active); with SK-MEL-2 melanoma, 70.4%; with EKVX NSCLC, 66%; in the experiment with SN12C renal, 9.32% (active); in the experiment with UO-31 renal, -47% (active); with TK-10 renal, 50.8%. In addition, the growth in the experiment on ACHN renal is -33.6% (active); with CAKI-1 renal, -70.6% (active); in the experiment on A498 renal, 23.7%; with CCRF-CEM leukemia, 10.2%; in the experiment with MOLT-4 leukemia it was -10.4% (active).
Take `COc1cc(-c2nc(N=Nc3c(O)[nH]c4ccc(Br)cc34)[nH]c(=O)c2C#N)cc(OC)c1OC`: the growth with HCT-15 colon was 98.6%; in the experiment on HT29 colon, 106%; in the experiment with SNB-19 CNS it was 100%; in the experiment with U251 CNS, 99.7%; with PC-3 prostate, 98.8%; with UACC-62 melanoma, 96.1%. The growth in the experiment with LOX IMVI melanoma is 98.2%; with SK-MEL-28 melanoma, 111%; with SK-MEL-2 melanoma, 102%; with EKVX NSCLC it was 100%; in the experiment on SN12C renal, 97.4%; in the experiment on UO-31 renal, 90%. Moreover, the growth with TK-10 renal is 111%; with ACHN renal, 101%; in the experiment on CAKI-1 renal, 91.1%; in the experiment on CCRF-CEM leukemia, 94.5%; with MOLT-4 leukemia, 96.2%.
With `C=C1C(=O)O[C@H]2[C@H]1CC/C(Cn1cc(-c3cccc(Cl)c3)nn1)=C\CC[C@@]1(C)O[C@@H]21`, the growth in the experiment on HCT-15 colon is -72.3% (active); in the experiment on HT29 colon, -56.3% (active); in the experiment with SNB-19 CNS, 37.9%; in the experiment with U251 CNS it was -71.1% (active); with PC-3 prostate, -59.1% (active); in the experiment with SK-MEL-5 melanoma it was -52.6% (active). Further, the growth is -91.1% (active) in the experiment on LOX IMVI melanoma; -40.8% (active) in the experiment with SK-MEL-2 melanoma; -18.4% (active) in the experiment with EKVX NSCLC; -37.1% (active) in the experiment on SN12C renal; -95.4% (active) with UO-31 renal; -97.1% (active) with TK-10 renal. Moreover, the growth is -89% (active) in the experiment on ACHN renal; -82.2% (active) in the experiment with CAKI-1 renal; -26.2% (active) with A498 renal; -40.8% (active) with CCRF-CEM leukemia; -18.6% (active) with MOLT-4 leukemia.
With `ClC(Cl)c1nc(-c2cccnc2)n2nc(-c3ccccc3)cc2n1`, the growth was -21.3% (active) in the experiment on HCT-15 colon; -12.7% (active) in the experiment on HT29 colon; 25.7% in the experiment with SNB-19 CNS; -32.7% (active) with U251 CNS; 24.4% in the experiment with PC-3 prostate; 36% in the experiment on SK-MEL-5 melanoma. Also, the growth with UACC-62 melanoma was 47.5%; in the experiment with SK-MEL-28 melanoma it was 73.4%; in the experiment with SK-MEL-2 melanoma, 87.6%; in the experiment on EKVX NSCLC, 15.1%; in the experiment with SN12C renal, 41.7%; in the experiment with UO-31 renal it was 59.9%. The growth in the experiment on TK-10 renal is 27.3%; with ACHN renal, -5.02% (active); in the experiment on CAKI-1 renal, -2.31% (active); with A498 renal it was 58.5%; with MOLT-4 leukemia, 15%.
